# Laboratory results as given in PubChem BioAssay (NCATS).
# Inconclusive results are not listed. Where a call stands in place of a potency, no number is given. Active and inactive are the calls of the source. Calls come from the whole dose curve; as a rule, active = well fitted inhibition curve with a large enough effect; inconclusive = small, poorly fitted or top-dose-only effect; inactive = flat fitted curve, though single readings scatter.
# Target: Voltage-gated inwardly rectifying potassium channel KCNH2 (Homo sapiens) (UniProt Q12809)
# Sequence (Q12809 whole entry, looked up): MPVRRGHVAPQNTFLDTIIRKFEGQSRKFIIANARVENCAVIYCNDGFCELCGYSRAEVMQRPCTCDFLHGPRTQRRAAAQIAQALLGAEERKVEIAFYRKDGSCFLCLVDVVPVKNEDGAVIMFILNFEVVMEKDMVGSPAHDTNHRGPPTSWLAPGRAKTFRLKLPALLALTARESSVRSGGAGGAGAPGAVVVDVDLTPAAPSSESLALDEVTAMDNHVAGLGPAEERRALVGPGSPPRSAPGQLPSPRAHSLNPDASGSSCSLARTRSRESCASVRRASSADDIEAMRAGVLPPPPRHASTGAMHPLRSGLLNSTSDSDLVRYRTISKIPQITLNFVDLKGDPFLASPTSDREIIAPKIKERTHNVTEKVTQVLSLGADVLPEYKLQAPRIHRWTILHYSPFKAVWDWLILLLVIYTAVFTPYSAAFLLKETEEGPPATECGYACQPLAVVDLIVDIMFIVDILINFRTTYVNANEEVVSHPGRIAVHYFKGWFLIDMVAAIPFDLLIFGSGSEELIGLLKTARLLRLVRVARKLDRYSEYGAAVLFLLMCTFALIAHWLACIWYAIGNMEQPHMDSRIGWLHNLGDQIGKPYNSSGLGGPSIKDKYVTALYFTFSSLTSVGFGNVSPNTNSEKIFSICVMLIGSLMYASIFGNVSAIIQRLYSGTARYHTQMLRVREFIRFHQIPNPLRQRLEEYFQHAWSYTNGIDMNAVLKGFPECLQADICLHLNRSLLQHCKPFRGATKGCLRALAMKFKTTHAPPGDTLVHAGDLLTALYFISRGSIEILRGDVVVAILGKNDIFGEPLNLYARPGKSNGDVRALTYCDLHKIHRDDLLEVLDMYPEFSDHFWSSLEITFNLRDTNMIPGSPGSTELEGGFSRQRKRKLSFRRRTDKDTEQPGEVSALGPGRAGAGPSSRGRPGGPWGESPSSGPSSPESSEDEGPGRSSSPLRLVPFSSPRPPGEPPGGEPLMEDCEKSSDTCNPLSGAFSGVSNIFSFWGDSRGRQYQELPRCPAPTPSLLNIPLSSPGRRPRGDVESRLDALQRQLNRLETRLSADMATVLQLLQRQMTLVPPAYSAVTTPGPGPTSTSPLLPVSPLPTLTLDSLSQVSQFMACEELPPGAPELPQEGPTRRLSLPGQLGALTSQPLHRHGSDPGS
# Assay: qHTS Assay for Small Molecule Inhibitors of the Human hERG Channel Activity (AID 588834);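 note: lower thallium flux fluorescence means stronger hERG block; nearly all actives have a fitted effect of over 50% in size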
# Outline: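 Kinetic FDSS fluorescence; U2OS + hERG BacMam (~100 virus particles/cell); FluxOR Tl+ flux; ~10 min cpd; AC50 (Hill).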
# Potency is the fitted concentration of half-maximal effect.
row,Compound,Potency
1,NC(=O)c1ccc[n+]([C@@H]2O[C@H](COP(=O)([O-])OP(=O)(O)OC[C@H]3O[C@@H](n4cnc5c(N)ncnc54)[C@H](O)[C@@H]3O)[C@@H](O)[C@H]2O)c1,inactive
2,O=P(O)(O)OC[C@H]1O[C@](O)(COP(=O)(O)O)[C@@H](O)[C@@H]1O,inactive
3,O=C(O)C1=C(CSc2nnnn2CS(=O)(=O)O)CS[C@@H]2[C@H](NC(=O)[C@H](O)c3ccccc3)C(=O)N12,inactive
4,CC/C=C\C/C=C\C/C=C\C/C=C\C/C=C\C/C=C\CCC(=O)O,inactive
5,CCCCCc1ccc(C)cc1O,inactive
6,CC12CCC(C[N+](C)(CCC[N+](C)(C)C)C1)C2(C)C (stereo unspecified),inactive
7,CCCCCCCCCCCCCCCC(=O)OC[C@@H](O)[C@H]1OC[C@H](O)[C@H]1O,inactive
8,CCCOc1cc(N)ccc1C(=O)OCCN(CC)CC,inactive
9,CC(=O)N=c1sc(S(N)(=O)=O)nn1C,inactive
10,O=C1[O][Bi][O]c2ccccc21,inactive
11,CC(=O)N[C@@H](C=O)[C@@H](O)[C@H](O)[C@H](O)CO,inactive
12,CC(C)(COP(=O)(O)OP(=O)(O)OC[C@H]1O[C@@H](n2cnc3c(N)ncnc32)[C@H](O)[C@@H]1OP(=O)(O)O)C(O)C(=O)NCCC(=O)NCCS (stereo partly specified),inactive
13,NC(=S)NS(=O)(=O)c1ccc(N)cc1,inactive
14,CNC(=O)OCc1cccc(COC(=O)NC)n1,inactive
15,O=C(O)CCC(=O)c1ccc(-c2ccccc2)cc1,inactive
16,OCCN1CCN(CC/C=C2/c3ccccc3Sc3ccc(Cl)cc32)CC1,1.58 µM (active)

row,Compound,Potency
1,CCC(Oc1ccccc1)C(=O)N[C@@H]1C(=O)N2[C@@H]1SC(C)(C)[C@@H]2C(=O)O (stereo partly specified),inactive
2,Cc1c(N)nc([C@H](CC(N)=O)NC[C@H](N)C(N)=O)nc1C(=O)N[C@H](C(=O)N[C@H](C)[C@@H](O)[C@H](C)C(=O)N[C@H](C(=O)NCCc1nc(-c2nc(C(=O)NCCCCN=C(N)N)cs2)cs1)[C@@H](C)O)[C@@H](O[C@@H]1O[C@@H](CO)[C@@H](O)[C@H](O)[C@@H]1O[C@H]1O[C@H](CO)[C@@H](O)[C@H](OC(N)=O)[C@@H]1O)c1cnc[nH]1,inactive
3,CC(=O)Nc1c(I)c(C(=O)N[C@H]2C(O)O[C@H](CO)[C@@H](O)[C@@H]2O)c(I)c(N(C)C(C)=O)c1I (stereo partly specified),inactive
4,CC[C@H]1OC(=O)[C@H](C)[C@@H](O[C@H]2C[C@@](C)(OC)[C@@H](O)[C@H](C)O2)C(C)[C@@H](O[C@@H]2O[C@H](C)C[C@H](N(C)C)[C@@H]2O)[C@](C)(OC)C[C@@H](C)C(=O)[C@H](C)[C@@H](O)[C@]1(C)O (stereo partly specified),inactive
5,FC(F)OC(Cl)C(F)(F)F (stereo unspecified),inactive
6,[O]=[Bi][O]C(=O)[O][Bi]=[O],inactive
7,CC(CN(C)C)CN1c2ccccc2Sc2ccc(C(F)(F)F)cc21 (stereo unspecified),11.2 µM (active)
8,CC(=O)OCC(=O)[C@@]1(O)CC[C@H]2[C@@H]3CCC4=CC(=O)CC[C@]4(C)C3=CC[C@@]21C,inactive
9,C=CCCCCCCCCC(=O)OC,inactive
10,c1ccc(-n2cnnn2)cc1,inactive
11,CCN(CC)C(=S)S,inactive
12,C=C1CC[C@H](O)C/C1=C\C=C1/CCC[C@]2(C)[C@@H]([C@H](C)CCCC(C)C)CC[C@@H]12,inactive
13,O=C(O)COc1ccc(CCNS(=O)(=O)c2ccccc2)s1,inactive
14,CCOC(=O)Cc1ccc(-c2ccccc2)cc1,inactive
15,CC(/C=C/C=C(\C)C(=O)O[C@@H]1O[C@H](CO[C@@H]2O[C@H](CO)[C@@H](O)[C@H](O)[C@H]2O)[C@@H](O)[C@H](O)[C@H]1O)=C\C=C\C=C(C)\C=C\C=C(/C)C(=O)O[C@@H]1O[C@H](CO[C@@H]2O[C@H](CO)[C@@H](O)[C@H](O)[C@H]2O)[C@@H](O)[C@H](O)[C@H]1O,inactive
